Screens deposited in PubChem by National Center for Advancing Translational Sciences (NCATS).
Only some compounds are listed: those with a hit (about 7.4% of all), similar ones and a draw of the others.
HEK293 tox = Cytotoxic Profiling in HEK 293 Cell Line of Diverse Libraries Using Quantitative High-Throughput Screening; 94,000 compounds, 6.6% hits; HEK 293 viability, ATP luminescence (CellTiter-Glo), 48-72 h; Potency, µM (highest dose often 115 µM), for inactives: at the top dose activity change, negative = cytotoxicity, most hits filed as inhibitors; further: nearly all actives have a fitted effect of over 60% in size
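ATP-coupled CellTiter-Glo luminescence served as viability read-out, recorded 10 min after reagent addition at room temperature. HEK 293 cells, 250 cells/well, had been incubated with pintool-transferred compound for 48 or 72 hr at 37 degree Celsius.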
NIH3T3 tox = Cytotoxic Profiling in NIH 3T3 Cell Line of Diverse Libraries Using Quantitative High-Throughput Screening; NIH 3T3 viability, CellTiter-Glo ATP luminescence, 48-72 h; Potency, µM (titrated, usually from 96.7 µM), inactives show at the top dose activity change, negative = cytotoxicity, hits mostly inhibitors; 94,000 compounds, 4.3% hits; AID 1345082, 2018; further: nearly all actives have a fitted effect of over 55% in size
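Cells were seeded at 400 per well, treated with pin-transferred compound, and kept 48 or 72 hr at 37 °C before CellTiter-Glo addition and luminescence imaging of cellular ATP.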
SNCA expr inh = Primary qHTS assay for inhibitors of alpha-synuclein gene (SNCA) expression; HEK-293 SNCA-luciferase knock-in, luminescence, 24 h; Potency, µM (doses to about 57.2 µM), for inactives: top-dose activity change, negative = inhibition, actives largely listed as inhibitors; 140,000 compounds, 0.17% hits; AID 1671194, 2021;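 further: plate controls were DMSO cells for no effect and cell-free wells for full effect; nearly all actives have a fitted effect of over 45% in size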
NPR1 antag = Natriuretic polypeptide receptor (hNpr1) antagonism - Primary qHTS; Atrial natriuretic peptide receptor 1 (Homo sapiens), P16066; HEK293 hNpr1 GloSensor cGMP, ANP-stimulated luminescence; Potency, µM (titrated, usually from 46.3 µM), inactives show at the top dose activity change, negative = inhibition, usual class: inhibitors; 76,000 compounds, 1.6% hits; AID 1347048, 2019; calls by dose curve; further: nearly all actives have a fitted effect of over 60% in size
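HEK293 cells stably expressing human Npr1 and cGMP GloSensor pGS-40F, loaded 2 h with 2% GloSensor reagent, given compound 30 min at room temperature. Luminescence read before and 20 min after 0.1 nM hNppA.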
Luciferase inh = Firefly luciferase inhibition profiling of diverse chemical library using quantitative high-throughput screening; purified P. pyralis luciferase, luminescence, biochemical; Potency, µM (series often up to 115 µM), most hits filed as inhibitors; 76,000 compounds, 2.5% hits; AID 1347043, 2019; further: nearly all actives have a fitted effect of over 65% in size
Target sequence (P08659 whole entry, looked up): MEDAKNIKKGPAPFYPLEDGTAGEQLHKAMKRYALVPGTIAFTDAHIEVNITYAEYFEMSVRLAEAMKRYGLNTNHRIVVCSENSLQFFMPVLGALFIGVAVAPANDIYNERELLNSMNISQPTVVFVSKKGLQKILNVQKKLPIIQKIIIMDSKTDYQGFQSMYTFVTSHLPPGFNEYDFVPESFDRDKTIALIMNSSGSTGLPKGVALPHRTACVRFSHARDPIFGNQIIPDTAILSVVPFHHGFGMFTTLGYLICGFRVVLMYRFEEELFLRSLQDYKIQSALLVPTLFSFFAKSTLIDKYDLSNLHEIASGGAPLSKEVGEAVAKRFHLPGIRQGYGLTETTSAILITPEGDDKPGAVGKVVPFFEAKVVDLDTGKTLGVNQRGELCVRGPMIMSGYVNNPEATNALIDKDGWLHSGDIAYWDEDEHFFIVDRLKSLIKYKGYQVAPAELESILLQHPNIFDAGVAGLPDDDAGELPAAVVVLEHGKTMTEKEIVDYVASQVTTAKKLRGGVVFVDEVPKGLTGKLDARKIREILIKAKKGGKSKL
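FLuc 10nM, D-luciferin 10uM, ATP 10uM, Mg acetate 10mM, Tris acetate pH 7.5, Tween/BSA; cpd qHTS; enzyme added last; CCD luminescence.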
HEK293 viab = GF-AFC viability counterscreen for inhibitors of alpha-synuclein gene (SNCA) expression | HEK-293-SNCA-luc viability, GF-AFC fluorescence, 24 h | Potency, µM (highest dose often 57.1 µM), inactives show top-dose activity change, negative = cytotoxicity, hits mostly cytotoxic | 150,000 compounds, 0.12% hits | AID 1671193, 2021;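 further: 0% = DMSO-treated cells and -100% = medium-only wells without cells; nearly all actives have a fitted effect of over 30% in size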
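HEK-293-SNCA-luc cells (1500/well) plated 24 h, then exposed 24 h to a dilution series; GF-AFC added 30 min at 37C, fluorescence 405/540 nm; normalised to medium-only and DMSO wells, Hill fit.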
* hit, by the source's call; i = inactive; ? = inconclusive; . = no result given; ! = a repeat was not active; [ ] = dose if it differs, or a comment. Unless noted, the call rests on the fitted dose curve; in most records, active means well fitted curve in the direction sought with a large enough effect; inconclusive means small, poorly fitted or top-dose-only effect, or another doubt; inactive means no such curve, though single readings can be large; an effect the other way counts as inactive or inconclusive. Unless noted, on the % scale 0 is the no-effect control and ±100 the full control effect; potency means the concentration at half of the fitted maximal effect.

SMILES | HEK293 tox | NIH3T3 tox | SNCA expr inh | NPR1 antag | Luciferase inh | HEK293 viab
Cc1nc(CN2CC3(CCN(C)C3)c3cc(C(=O)NCc4cccs4)ccc32)cs1 (stereo not given) | ? | 79.4µM* | -5.5%[87.6 µM] | -4.5%[70.6 µM] | i | -7.0%[87.6 µM]
NC(=O)[C@H](Cc1ccccc1)NC(=O)[C@H](CCCN=C(N)N)NC(=O)C12CC3CC(CC(C3)C1)C2 | . | . | . | . | . | -20.0%[12.5 µM]
CCN1CCC(N2CCC(Oc3ccccc3-c3nc(-c4ccncc4)no3)C2)CC1 (stereo not given) | 12.6µM* | 6.31µM* | ? | -2.3% | i | 14.1µM*
Cc1ccc(-c2ccc(CN)cc2)c(C)c1 | 31.6µM* | 31.6µM* | 4.3%[87.6 µM] | . | . | ?
COCc1ccc2c(c1)c(OC(C)(C)C(=O)NC1CCC(O)CC1)nn2CCC(C)C (stereo not given) | ? | 12.6µM* | ? | -4.5%[70.6 µM] | i | -11.8%[87.6 µM]
O=C(C1CN(C2CCCC2)C(=O)N1)N1CCC(c2ccccc2)CC1 (stereo not given) | -17.8% | -21.8% | 7.7% | . | . | -2.5%[12.5 µM]
C[S+](=O)([O-])N1CCC(c2nnc3n2C(C(=O)NC2CCCCCC2)CC3)CC1 (stereo not given) | -0.7% | ? | 3.4% | . | . | -2.7%
Cc1cc(C)cc(-c2ccc(CN3CCCC3C(=O)NC(C)C)cc2)c1 (stereo not given) | 50.1µM* | ? | -11.3% | . | . | -13.2%
CC(=O)Oc1c(-c2ccc(NC(=O)C3CC3)cc2)c(-c2ccccc2F)nn1-c1ccccc1 | -5.7% | -12.7% | 7.8% | -0.3% | i | 5.2%
CCOCCNC(=O)CNC(=O)c1ccc(-c2cnc3ccccc3c2)cc1 | ? | -19.9% | . | . | . | .
COc1ccc(Cl)cc1-c1ccc2c(c1)C(=O)N1C[C@@H](NS(=O)(=O)c3ccc(F)cc3)C[C@H]1C(=O)N2 | 35.5µM* | ? | ? | -28.4% | i | ?
CCOC(=O)[C@@H]1[C@@H](O)C(=O)N(Cc2ccccc2)C12CCN(C(=O)N(C)C)CC2 | -3.4% | ? | . | . | . | .
Cc1ccc([S+](=O)([O-])NCCNC(=O)c2ccc(-c3cncnc3)cc2)cc1 | -28.4% | -28.5% | . | . | . | .
O=C(c1n[nH]c(=O)c2ccccc12)N1CCCC1c1nc(CCOc2ccc(F)cc2)no1 (stereo not given) | ? | -29.6% | ? | -28.0% | i | -25.4%
Cc1noc(C)c1[S+](=O)([O-])N1CCN(C(=O)c2nc3cccnc3n(Cc3ccccc3)c2=O)CC1 | -14.0% | -15.8% | -7.8% | . | . | -23.4%[12.5 µM]
O=C(NCc1ccc(F)cc1)c1ccc2oc(-c3ccnc(Cl)c3)nc2c1 | -15.6% | -13.8% | 4.5% | . | . | -9.7%[12.5 µM]
COc1ccc(-c2cc(N3CCN(C(=O)Cc4ccc(F)cc4)CC3)n[nH]2)cc1 | 2.0% | -11.5% | 4.5% | -2.0% | i | -8.2%
O=c1n(-c2ccc(C(F)(F)F)cc2)nc2n1CCN(Cc1ccc(F)cc1)C2 | 31.6µM*! | 39.8µM* | 8.8% | -23.7% | i | 9.7%
O=C(Cc1ccc(F)cc1)N1CCC2(CC1)CN(Cc1ccccc1)CC2CO (stereo not given) | 44.7µM* | ? | ? | -28.3% | i | -9.9%
Cc1ccc(C(=O)N2CCc3nc(C(C)C)nc(-c4ccc(Cl)cc4)c3CC2)cc1 | 79.4µM* | ? | -12.3% | . | . | -18.0%
O=C(NCC(F)F)C1CCCCN1Cc1ccc(-c2cccs2)cc1 (stereo not given) | 25.1µM* | -25.1% | 43.8% | . | . | -5.9%[12.5 µM]
Cc1ccc(C(=O)N2CCC3(CC2)CCN(CCc2ccccc2)c2ccccc2O3)cc1 | ? | 39.8µM* | 5.8% | 9.9% | i | -16.2%
Cc1ccc(Nc2ccnc(N3CCCC3C(=O)NCc3ccccc3)n2)cc1 (stereo not given) | ? | ? | 34.1% | . | . | 9.5%[12.5 µM]
O=C(NC1CCN(c2cc(N3CCOCC3)cnn2)C1)C1CC1 (stereo not given) | 2.5% | -5.1% | 5.4% | . | . | 0.0%
CC1(COc2ccc3[nH]ccc3c2)COc2ccc(C(=O)Nc3cccnc3)cc2N1 (stereo not given) | 100µM* | 89.1µM* | -28.5%[87.6 µM] | ? | i | -10.0%[87.6 µM]
SMILES | HEK293 tox | NIH3T3 tox | SNCA expr inh | NPR1 antag | Luciferase inh | HEK293 viab
COc1ccc(-c2ccccc2C(=O)N2CCC(NC(=O)c3ccccc3OC)CC2)nn1 | -0.4% | 1.4% | . | . | . | .
CC1CCCC(C)N1C(=O)c1cc(-c2cc(Cl)cc(Cl)c2)c2nncn2n1 (stereo not given) | -14.2% | ? | -3.3% | . | . | 10.3%
CCOC(=O)c1ccc(NC(=O)c2ccc3c(c2)N(C)C2CCCCN2C3=O)cc1 (stereo not given) | 35.5µM* | ? | 6.1% | 0.0% | i | 8.3%[12.5 µM]
C[S+](=O)([O-])NCCNC(=O)c1ccc(-c2cncnc2)cc1 | 3.8%[172 µM] | i | . | . | . | .
Cc1cc(=O)n(CC(=O)Nc2ccc(Br)cc2F)c(N2CCC(C)CC2)n1 | ? | 15.8µM* | 2.0% | -9.3% | i | 10.0%
O=C1N(CCc2ccccc2)c2ccccc2C12CCN(CC1CC1)C2 (stereo not given) | 39.8µM*! | ? | ? | -10.9% | i | ?
Cc1ccc(C2Cn3nnc(C(=O)N4CCN(C(=O)c5ccc(Cl)cc5)CC4)c3CO2)cc1 (stereo not given) | -5.9% | -6.8% | ? | -3.5% | i | -4.5%
O=c1n(-c2ccc(C(F)(F)F)cc2)nc2n1CCN(Cc1ccsc1)C2 | 50.1µM* | ? | 42.2% | . | . | -9.5%
Cc1nc(N2CCC(NC(=O)c3ccccc3F)CC2)cc(C(F)(F)F)n1 | -2.3% | -8.5% | -15.3% | -12.2% | i | 3.3%
Cc1cccc(Cl)c1NC(=O)CN1C(=O)NC(c2ccc(Cl)cc2)C2=C1COC2=O (stereo not given) | 31.6µM* | ? | -11.8% | -12.6% | i | 3.9%
Cc1ccsc1C(=O)N1CCC2(CC1)C(=O)N(c1cccc(F)c1)C2c1ccccc1 (stereo not given) | 25.1µM* | ? | -21.7% | . | . | -16.7%
CC(C)NC(=O)NC1CCN(Cc2cccc(-c3cccs3)c2)CC1 | ? | ? | -14.5% | . | . | 0.6%[12.5 µM]
COc1ccc(CCNC(=O)c2nc3sccn3c2-c2cccnc2)cc1 | -18.8% | -27.1% | 6.2% | . | . | 10.6%
O=C(NC1CCN(c2cc(-c3ccc(Cl)cc3)[nH]n2)C1)c1ccc2[nH]ccc2c1 (stereo not given) | ? | 39.8µM* | 8.8% | -24.0% | ? | -16.6%
COC(=O)c1c(S(=O)(=O)N2CCCCCCC2)sc2c1CCN(C(=O)C1CC=CCC1)C2 (stereo not given) | 44.7µM* | ? | 9.7% | -11.6% | i | -11.7%
